# A selection: hits, their analogues and other compounds. The true share with any hit is near 17%.
# TGFb SMAD3 inh = qHTS for Inhibitors of TGF-b; HepG2 CAGA-GFP TGF-b/SMAD3 reporter, GFP fluorescence, 18 h; TGF-beta stimulated, 500 pg/mL final; Potency, µM (titrated, usually from 46.1 µM), actives largely listed as inhibitors; 1.2% of 410,000 active; AID 588855, 2011; note: nearly all actives have a fitted effect of over 65% in size
#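 HEPG2 CAGA-GFP cells (1000/well, DMEM with 1% FBS) were pre-incubated 2 h at 37 degrees C, given compound by pin tool, then stimulated with TGF-beta at 500 pg/mL final for 18 h before per-cell GFP fluorescence imaging.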
# ATXN viability = Viability Counterscreen for Primary qHTS for Inhibitors of ATXN expression. 0.49% of 400,000 active. S2 cells (HEK-293 line with an ATXN2-luciferase reporter) viability, CellTiter-Fluor protease fluorescence, 24 h. Potency, µM (top dose mostly 56.7 µM), most hits filed as cytotoxic; note: nearly all actives have a fitted effect of over 40% in size
# TDP1 cell CPT = qHTS for Inhibitors of human tyrosyl-DNA phosphodiesterase 1 (TDP1): qHTS in cells in presence of CPT; 12% of 420,000 active; chicken DT40 Tdp1-/-;hTDP1 cells + 20 nM CPT, ATP luminescence, 48 h; Potency, µM (doses to about 46.2 µM), usual class: inhibitors; note: nearly all actives have a fitted effect of over 55% in size
#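 Chicken DT40 Tdp1-/- cells stably complemented with human TDP1 were seeded at 400 cells/well in medium containing 20 nM camptothecin, exposed to pin-transferred compounds, and grown at 37 °C for at least 48 hr. Viability was read as ATP luminescence.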
# TDP1 cell noCPT = qHTS for Inhibitors of human tyrosyl-DNA phosphodiesterase 1 (TDP1): qHTS in cells in absence of CPT; AID 686978, 2013; 15% of 420,000 active; DT40 Tdp1-/- hTDP1 cells, no CPT, ATP luminescence, 48 h; Potency, µM (top dose mostly 46.2 µM), usual class: inhibitors; note: nearly all actives have a fitted effect of over 55% in size
#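 Chicken DT40 Tdp1-/- cells complemented with human TDP1, screened without camptothecin (DMSO vehicle only), 400 cells/well. Compounds pin-transferred, cells incubated at 37 °C for at least 48 hr. Growth read as ATP-dependent luminescence (CellTiter-Glo, 30 min at RT).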
# ATXN2 expr inh = Primary qHTS for Inhibitors of ATXN expression. HEK-293 ATXN2-luciferase reporter, luminescence, 24 h. Potency, µM (top dose mostly 57 µM), hits mostly inhibitors. 0.72% of 360,000 active; note: nearly all actives have a fitted effect of over 55% in size
#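 ATXN2-luciferase reporter cells (luciferase flanked by upstream and downstream ATXN2 gene portions) were treated 24 h at 37 °C with compounds at up to 57 uM. SteadyGlo luminescence gave expression; GF-AFC fluorescence gave viability.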
# HepG2 viability = qHTS for Inhibitors of TGF-b: Cytotox Counterscreen. HepG2 CAGA-GFP viability, ATP luminescence, 18 h. Potency, µM (series often up to 46.1 µM), most hits filed as cytotoxic. 0.76% of 410,000 active. AID 588856, 2011
#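 CellTiter-Glo luminescence gave cytotoxicity after 18 hours at 37 degrees C. The cells were HepG2 CAGA-GFP in 1% FBS DMEM, stimulated with 500 pg/mL TGF-beta after compound addition. %Activity was normalised to no-cell wells (complete cell-killing) and DMSO (no toxicity), and curves were fitted and classified.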
# Hits are given with their value; 0 = inactive; ? = inconclusive; - = no result given; [ ] = another dose, or the depositor's remark. Calls come from the whole dose curve; as a rule, active = well fitted curve in the direction sought with a large enough effect; inconclusive = small, poorly fitted or top-dose-only effect, or another doubt; inactive = no such curve, though single readings can be large; an effect the other way counts as inactive or inconclusive.
SMILES,TGFb SMAD3 inh,ATXN viability,TDP1 cell CPT,TDP1 cell noCPT,ATXN2 expr inh,HepG2 viability
COc1ccccc1CN1CCC2(CC1)CCN(C(=O)c1csnn1)CC2,-,-,0,0,-,-
CCOC(=O)Cc1c(C)nc2c(-c3ccc(OC)cc3)c(C)nn2c1C,0,0,?,23.1µM,0,0
O=[N+]([O-])c1ccc(NCCNS(=O)(=O)c2ccccc2)cc1,0,?,0,?,0,0
COC(=O)c1c(C)n(-c2ccc(C)cc2)c2ccc(O)cc12,?,0,35µM,18µM,0,0
CSCCC(NC(=O)c1cc(S(=O)(=O)N2CCOCC2)ccc1F)c1nc2ccccc2[nH]1 (centres undefined),0,0,0,0,0,0
Cc1nn(C)c(C(=O)NCc2ccc(Cl)cc2)c1Cl,0,0,4.11µM,4.11µM,0,0
COc1ccc(S(=O)(=O)N2CCC(C(=O)NCCC(=O)NCc3ccccc3OC)CC2)cc1,0,0,0,0,0,0
COc1ccc(NC(=O)CSC2CC(=O)N(c3ccc4c(c3)OCCO4)C2=O)cc1 (centres undefined),0,0,21µM,23µM,0,0
COc1cc(OC)cc(-c2cc3nc(C)c(CCC(=O)NCc4ccc(Cl)cc4)c(C)n3n2)c1,?,?,?,?,?,0
COC(=O)c1ccc2c(c1)C(=O)/C(=C/c1ccc(C)cc1)O2,?,0,18.4µM,13µM,0,0
Cc1onc(-c2ccccc2)c1-c1nnc(COC(=O)c2ccc(O)cc2)o1,0,0,0,?,0,0
Cc1ccc(S(=O)(=O)NCCc2cc3ccc(C)c(C)c3[nH]c2=O)cc1,0,0,?,18.4µM,0,0
Cn1ccnc1C(=O)c1cc(SCC(=O)NC2CC2)nc2ccccc12,0,0,0,0,0,0
Cc1ccc2oc(=O)c3cnn(CC(=O)Nc4ccc(Br)cc4C)c3c2c1,0,-,0,0,-,0
Cc1ccc(/C=C/C(=O)Nn2cnnc2)cc1,0,?,?,14.6µM,0,0
COC(=O)c1cc(C)ccc1/C=C1/Cc2c(C)cc(C)cc2C1=O,0,0,9.2µM,?,0,0
COc1ccc(C(=O)N/N=C/c2cccc3cccnc23)cc1,?,0,4.11µM,4.61µM,22.4µM,0
CC(C)(C)c1csc(NNC(=O)c2ccc(Cl)cc2)n1,?,0,?,?,?,0
S=C(NN=C(c1ccccc1)c1ccccn1)N(Cc1ccccn1)Cc1ccccn1,?,-,0.15µM,0.15µM,0.89µM,0
Cc1ccc([N+](=O)[O-])cc1N=C(c1cccc([N+](=O)[O-])c1)N1CCOCC1,0,0,0,?,0,0
CN(C)[C@@H]1C(=O)C(C(N)=O)=C(O)[C@@]2(O)C(=O)C3=C(O)c4c(O)cccc4C[C@H]3C[C@@H]12,-,0,-,-,0,-
CCn1c(C(=O)NCCc2ccc(OC)c(OC)c2)cc2sc(Cl)cc21,?,-,18.4µM,11.6µM,-,0
CCOC(=O)CCC(NC(=O)c1ccc(Nc2nc3ccccc3nc2C(=O)OCC)cc1)C(=O)OCC (centres undefined),0,30µM,10µM,7.3µM,27µM,0
CCN(CC)S(=O)(=O)c1ccc2oc(SCC3CN=C(c4ccc(OC)cc4)S3)nc2c1 (centres undefined),0,0,?,16µM,0,0
CCNC(=S)NNc1ccccc1,0,0,3.3µM,5.2µM,0,0
SMILES,TGFb SMAD3 inh,ATXN viability,TDP1 cell CPT,TDP1 cell noCPT,ATXN2 expr inh,HepG2 viability
CCOc1ccc(S(=O)(=O)NCCC(=O)OCC(=O)NC(=O)c2cccn2C)cc1,0,0,0,0,0,0
COc1ccc(-n2c(/C=C/c3ccccc3F)nc3cc(OC)c(OC)cc3c2=O)cc1Cl,0,-,14.6µM,18.4µM,-,0
CSc1nc(Oc2ccc(F)cc2)c2ccccc2n1,0,0,0,0,0,0
CCOC(=O)c1noc2ncn(CC(=O)Nc3cc(Cl)ccc3OC)c(=O)c12,0,0,-,-,0,0
C=C1C(O)[C@@H]2O[C@]3(CC[C@H](/C=C/C(C)[C@@H]4CC(C)=CC5(O[C@H](C[C@@](C)(O)CO)CCC5O)O4)O3)CC[C@H]2O[C@@H]1C(O)CC(C)[C@H]1OC2(CCCCO2)CCC1C (some centres undefined),7.9µM,?,1.5µM,3.3µM,0,0
CC(C)(C)OC(=O)N1CCC(c2c(C(=O)N3CCN(c4ccc(Cl)cc4)CC3)cnn2-c2ccc(F)cc2F)CC1,?,-,?,16.4µM,-,0
Cc1[nH]nc(-c2ccc(OCc3cnn(-c4ccccc4)c3)cc2O)c1Oc1ccccc1F,?,0,?,21µM,0,0
Cc1onc(-c2ccccc2)c1C(=O)Nc1cc(C(F)(F)F)ccc1N1CCOCC1,0,0,3.66µM,2.91µM,0,0
C(=C\n1nnc2ccccc21)/c1ccc[nH]1,0,0,18µM,23µM,0,0
Cc1nn(-c2ccccc2)c(C)c1C(=O)OC(C)C(=O)NC1CCCCC1 (centres undefined),0,0,16µM,10µM,0,0
COc1ccc(OC)c(NC(=O)C2=C(C)C(=O)OC23CCN(C(C)C)CC3)c1,0,0,0,?,0,0
Cc1ccccc1N1CCN(C(=O)C2CCCCC2)CC1,0,0,0,?,0,0
Cn1c(=O)c(-c2cccs2)nc2cnc(N3CCNCC3)nc21,-,-,0,0,-,-
Cn1c(=O)c(-c2cc(F)cc(F)c2)nc2cnc(Oc3cccc(Cl)c3)nc21,-,-,0,0,-,-
CCOC(=O)c1ccc(/[N+]([O-])=C/c2ccccc2)cc1,0,0,13µM,?,0,0
Cc1ccc2c(c1)COc1c3ccc(C(=O)N4CCCCC4)cc3nn1-2,?,?,21µM,26µM,0,0
COc1cc(OC)cc(-n2nnnc2SCC(=O)N2CCCC2)c1,0,0,0,0,0,0

# Screens as filed in PubChem.
